# Source: PubChem (National Center for Advancing Translational Sciences (NCATS))
# In the library only some 6.8% were active in any assay of this set; here they are far more common.
# TSG101-PTAP inh: blocks PTAP/TSG101 interaction to inhibit HIV-1 budding. Q99816. Fluorescence polarization, FITC-PTAP peptide / Tsg101 binding. Potency, µM (series often up to 115 µM), for the others: at the top dose activity change, negative = inhibition, usual class: inhibitors. 340,000 tested, under 10 active; active = well fitted inhibition curve with a large enough effect in the main read-out, with a control signal flat, not every such curve was filed as active; inconclusive = small, poorly fitted or top-dose-only effect, or effect the other way, or a change in a side signal; inactive = no such curve, though single readings can be large or run the other way; also: % of control where 0% means no effect
# Target sequence (Q99816 whole entry, looked up): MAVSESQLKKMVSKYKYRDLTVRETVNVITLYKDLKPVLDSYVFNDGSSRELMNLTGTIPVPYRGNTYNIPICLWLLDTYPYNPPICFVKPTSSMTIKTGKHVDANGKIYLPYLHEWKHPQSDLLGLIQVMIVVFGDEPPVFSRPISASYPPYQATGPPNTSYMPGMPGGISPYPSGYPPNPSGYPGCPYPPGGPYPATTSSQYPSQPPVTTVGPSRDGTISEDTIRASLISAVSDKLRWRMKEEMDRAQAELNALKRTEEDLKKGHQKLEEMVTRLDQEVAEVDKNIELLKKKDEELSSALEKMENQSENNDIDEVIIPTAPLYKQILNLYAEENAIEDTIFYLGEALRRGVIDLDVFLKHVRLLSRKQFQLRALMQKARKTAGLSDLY
#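 Compounds were pin-transferred onto Tsg101 binding domain (10 uM final) in HEPES pH 7.5 buffer, then FITC-PTAP peptide was added at 50 nM final. After 20 min at RT, polarization reported peptide displacement across a qHTS concentration series.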
# KB-V1 MDR tox: KB-V1 MDR subline cytotoxicity; KB-V1 MDR cells viability, CellTiter-Glo, 72 h; Potency, µM (doses to about 46.1 µM), hits mostly cytotoxic; 400,000 tested, 3.4% active; also: % is scaled to controls: 0 for no effect and ±100 for the full control effect; nearly all actives have a fitted effect of over 60% in size
#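 Cytotoxicity via CellTiter-Glo luminescence after 72 h compound exposure at 37 degrees C. Cells: drug-selected KB-V1 line, DMEM phenol-red free plus 10% FBS. Compounds tested at multiple concentrations; normalized data fitted to concentration-effect curves.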
# PINK1 modulator: modulators of PINK1 expression | 410,000 tested, 0.2% active | Potency, µM (doses to about 76.6 µM), for the others: top-dose activation (PINK1 increase), usual class: activators | PINK1 immunofluorescence, high-content cytometry, 24 h | AID 624263; active = well fitted activation curve with a large enough effect; inconclusive = small, poorly fitted or top-dose-only effect; cell line not stated here; also: % of control where 0% means no effect; nearly all actives have a fitted effect of over 65% in size
#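 Decision-based qHTS: stable cells, 24 h exposure to five compound concentrations, CCCP as control. Fixed cells stained for PINK1 plus nuclear, mitochondrial and cell markers, cytometer read.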
# KB-3-1 cytotox: KB-3-1 parental cell cytotoxicity. 400,000 tested, 1.4% active. Potency, µM (top dose mostly 46.1 µM), most hits filed as cytotoxic. KB-3-1 viability, CellTiter-Glo ATP luminescence, 72 h; also: % is scaled to controls: 0 for no effect and ±100 for the full control effect; nearly all actives have a fitted effect of over 60% in size
#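 Cytotoxicity in the drug-sensitive parental line KB-3-1 was scored as loss of CellTiter-Glo luminescence following 72 h incubation with compound. Values come from curve fitting of normalized concentration-response data.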
# SW480 rereplic: inducers of DNA re-replication in SW480 colon cancer cells. SW480 DNA re-replication, Hoechst DNA content imaging, 48 h. Potency, µM (top dose mostly 46.1 µM), for the others: at the highest dose re-replication activation, hits mostly activators. 340,000 tested, 1.8% active. AID 624297; also: % of control where 0% means no effect; nearly all actives have a fitted effect of over 55% in size
#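 DNA re-replication was detected as more nuclei of elevated Hoechst intensity after 48 hr exposure to compound (23 nL pinned per well of 250 cells).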
# MCF10A rereplic: inducers of DNA re-replication in MCF 10A breast cells. Potency, µM (titrated, usually from 46.1 µM), inactives show at the highest dose activity, positive = re-replication, actives largely listed as activators. MCF 10A DNA re-replication, Hoechst nuclear intensity, 48 h. AID 624296. 350,000 tested, 2.9% active; also: % of control where 0% means no effect; nearly all actives have a fitted effect of over 50% in size
# * hit, by the source's call; i = inactive; ? = inconclusive; · = no result given; [ ] = dose if it differs, or a comment. Unless noted, calls follow the shape of the dose curve; as a rule, active = well fitted curve in the direction sought with a large enough effect; inconclusive = small, poorly fitted or top-dose-only effect, or another doubt; inactive = no such curve, though single readings can be large; an effect the other way counts as inactive or inconclusive. Potency is read from the fitted curve at half-maximal effect.
SMILES,TSG101-PTAP inh,KB-V1 MDR tox,PINK1 modulator,KB-3-1 cytotox,SW480 rereplic,MCF10A rereplic
O=C(CSc1ccc(-c2ccccc2)nn1)c1cccs1,-2%,?,-1%,i,4%,-1%
O=C1c2cccc3c(N4CCCCC4)ccc(c23)C(=O)N1c1ccc(O)cc1,?,i,?,i,12µM*,5.8µM*
Brc1ccc2c(c1)OCCOCCOc1cc(Br)ccc1OCCOCCOCCO2,-4%,2.3µM*,?,?,?,?
COCCn1c(-c2ccccc2)c(C)n2c3c(=O)n(C)c(=O)n(C)c3nc12,·,?,0%,i,·,·
COc1cc2nc(N3CCCC(O)C3)c(CNCc3ccccc3F)cc2c(OC)c1OC (stereo not given),·,·,2%,·,·,·
COc1cc(C(=O)NCCC(C)C)ccc1OCc1ccc(Cl)cc1Cl,-3%,15µM*,-1%,?,-2%,?
O=c1cc(-c2ccccc2)[nH]c2cc(Cl)ccc12,-1%,?,4%,?,0.73µM*,1.6µM*
COc1cc(OC)cc(C(=O)N2CC(=O)Nc3ccccc32)c1,-1%,2.3µM*,4%,?,3.3µM*,1.5µM*
COc1ccc(CNC(=O)CCc2c(C)nn(-c3ccc(N4CCCCC4)nn3)c2C)cc1,·,·,0%,·,·,·
O=C(CN1CCc2ccccc2C1)Nc1ccccc1N1CCCCCC1,2%,?,?,?,?,13µM*
Cc1nc(N2CCCC2)ncc1C(=O)N1CCN(c2ccc(Cl)cc2)CC1,·,i,3%,i,·,·
CCC(CO)Oc1cc(NCc2ccc(F)cc2)c2ncn(C(C)C)c2c1 (stereo not given),-2%,i,0%,i,?,23µM*
Cc1ccc(CCNC(=O)CCn2nc(-c3ccc(Cl)cc3)ccc2=O)cc1,·,i,-4%,i,·,·
COC(=O)c1sc(N2C(=O)c3oc4ccc(C)cc4c(=O)c3C2c2ccc(O)c(OC)c2)nc1C (stereo not given),·,i,0%,i,·,·
CC(=O)c1ccc(N2C(=O)C3C(C2=O)C(C(=O)c2ccc(Cl)cc2)N2CCCC32)cc1 (stereo not given),?,?,0%,?,?,12µM*
CCOC(=O)c1ccc(N2CCN(c3cc(C)ccc3C)CC2)c(NC(=O)Nc2ccccc2)c1,·,·,1%,·,·,·
C=CCn1c(=NC(=O)C2COc3ccccc3O2)sc2cccc(OC)c21 (stereo not given),1%,?,1%,?,-13%,7%
Cc1cc(C)n(CCC(=O)N/N=C/c2ccc(O)cc2O)n1,-1%,i,-3%,i,7%,?
CCCOc1ccc(C(=O)NNC(=S)NC(=O)c2ccccc2)cc1,-5%,i,5%,i,?,6%
CCOC(=O)/C(=C/c1ccc(OC(=O)c2ccncc2)cc1)C(C)=O,0%,i,0%,i,-2%,?
COc1cc(CNc2ccc(O)cc2)cc(Br)c1OCc1ccccc1,-3%,i,4%,i,?,23µM*
Cc1cccc(N(C)S(=O)(=O)c2nnc(NC(=O)C(C)(C)C)s2)c1,·,·,1%,·,·,·
CCOC(=O)/C(=N\Nc1ccccc1Cl)N1CCN(C)CC1,-4%,?,0%,i,3%,11%
COCc1c(C(=O)N2CCN(C3CCCCC3)CC2)cnn1-c1ncc(C)c(-c2cccs2)n1,·,·,0%,·,·,·
O=C(Nc1ccc(-c2nc3c(ccc4ccccc43)o2)cc1)c1ccco1,-2%,i,?,i,?,4.6µM*
SMILES,TSG101-PTAP inh,KB-V1 MDR tox,PINK1 modulator,KB-3-1 cytotox,SW480 rereplic,MCF10A rereplic
Cc1ccc(C)c(NC(=O)COC(=O)CC2c3ccccc3CCN2S(=O)(=O)c2ccc(F)cc2)c1 (stereo not given),-7%,21µM*,-1%,i,0%,8%
O=C(NCc1cccnc1)c1cccc(S(=O)(=O)Nc2ccc(F)cc2)c1,-6%,i,2%,i,7%,9%
O=C/C(=C\Nc1ccc(Cl)cn1)c1nc2cc(Cl)ccc2o1,1%,i,2%,?,2%,16µM*
O=C(NCCC1CCCCN1S(=O)(=O)c1ccccc1)C(=O)Nc1ccc(F)cc1F (stereo not given),-5%,?,0%,?,?,18µM*
CC(=O)N1CCN(CCS(=O)(=O)c2cc(Cl)ccc2Cl)CC1,0%,i,1%,i,?,15µM*
Cc1ccc(COc2cccc(/C=N/NC(=O)c3nnn(-c4nonc4N)c3C)c2)cc1,-2%,i,8%,i,-8%,2.6µM*
Cc1cccn2c(=O)c3cc(C(=O)NCc4ccco4)c(=N)n(CCc4ccccc4)c3nc12,-4%,?,8%,i,18µM*,2.9µM*
N#CCSc1nnc(COc2ccccc2)n1-c1ccccc1,-5%,23µM*,2%,i,-1%,17%
O=C(NCC(=O)N1CCN(S(=O)(=O)c2ccc3c(c2)OCCO3)CC1)c1ccccc1F,-5%,i,3%,i,-13%,-1%
CC(=O)C1=C(O)C(=O)N(c2nccs2)C1c1ccccc1F (stereo not given),0%,i,1%,i,-15%,12%
Cc1sc2ncnc(NCCN3CCOCC3)c2c1C,1%,16µM*,1%[38.3 µM],i,1%,22%
O=C(Nc1ccc(Oc2ccccc2)cc1)C1CCCN(c2ncccn2)C1 (stereo not given),1%,5.8µM*,18%,i,3%,?
CCOc1cccc(NC(=O)C2CC(=O)N(C)C(=Nc3ccc(F)cc3)S2)c1 (stereo not given),·,i,0%,i,·,·
CCc1cccc(CC)c1NC(=O)CN1C2CCCC1CC(NC(=O)Nc1cccc(OC)c1)C2 (stereo not given),-2%,21µM*,2%,?,9%,12%
O=S1(=O)N=C(Oc2ccc(C(F)(F)F)cc2)c2ccccc21,·,i,·,?,·,·
COCCCNC(=O)c1sc2nc(C)c(C(=O)Nc3ccc(C)cc3C)c(-c3ccc(Cl)cc3)c2c1N,·,i,3%,i,·,·
Cc1ccc2cc(C#N)c(SCC(=O)N3CCCc4ccccc43)nc2c1,0%,i,7%,i,-3%,-7%
CCCS(=O)(=O)c1c(S(=O)(=O)CCC)c2cc(C(C)(C)C)ccn2c1C(=O)c1ccccc1,·,i,1%,i,·,·
CCOc1ccc(CC(=O)NCc2ccc3c(c2)CCN3C(=O)c2ccc(F)cc2)cc1OCC,·,?,3%,i,·,·
